aSyn UTR inh: 5' untranslated region of α-synuclein, MLPCN primary screen; alpha-synuclein 5'UTR reporter, inhibitor activity; inhibition, % (tested at 7.5 µM); 0.82% of 300,000 active; in the data active = inhibition above about 60%;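 note: H4 neuroglioblastoma cells stably carrying SNCA 5'UTR luciferase fusion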
CSC inhib: cancer stem cell inhibition | cancer stem cell-like cells viability, luminescence | inhibition, % at 7.5 µM | 1.1% of 300,000 active | AID 2717; in the data active = inhibition above about 75%; tested in HMLE shEcad cells
Mdm2-MdmX inh: inhibitors of human Mdm2/MdmX interaction. SaOS-2 split-luciferase Mdm2/MdmX complementation, luminescence. inhibition, % at 8 µM. 3% of 330,000 active;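 active = inhibition of at least 50% at 8 µM in the primary screen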
Beta apoptosis: beta cell apoptosis inhibition; INS-1E cytokine-induced death, ATP luminescence, 48 h; percent of positive-control rescue, neutral wells zero; protection from apoptosis, % (test concentration not listed); 0.8% of 300,000 active; AID 435005;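 active = Every replicate reaches about 75%, or at least half do and their mean reaches it too, limit read from the data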;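 note: higher means more ATP so stronger rescue from cytokine killing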
A1 inh: inhibitors of the anti-apoptotic protein A1, read as caspase activation. MEF A1-2A-BIM cells, Caspase-Glo 3/7 luminescence, 3 h; percent of clofoctol response, vehicle zero. caspase activation, % (concentration not given with the values). 0.066% of 330,000 active;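 active = over half of replicate activation scores above 10%, or exactly half above 10 with the replicate mean above 10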
Mdm2 MdmX conf: human Mdm2/MdmX binding inhibition, confirmed; shares compounds with Mdm2-MdmX inh; luminescent assay; inhibition, % at 8 µM; 55% of 10,000 active; AID 489028; in the data active = inhibition above about 40%
FLuc counter: full-length luciferase inhibition in Mdm2/MdmX counter-screen | 77% of 6,200 active | shares compounds with Mdm2-MdmX inh | AID 504607 | inhibition, % at 8 µM | SaOS-2 full-length luciferase counterscreen, luminescence;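 active = mean inhibition at 8 µM reaching about 37%, which flags the compound as non-specific, limit read from the data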;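 note: p53-null SaOS-2 cells with luciferase driven by a doxycycline-inducible promoter; compound on cells about two nights before reading with doxycycline added after day one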
Numbers stand for hits; – = inactive; ? = inconclusive; · = no result given. The list is not random: actives were taken first. Their share in the collection is about 4.1%.

SMILES	aSyn UTR inh	CSC inhib	Mdm2-MdmX inh	Beta apoptosis	A1 inh	Mdm2 MdmX conf	FLuc counter
CCS(=O)(=O)c1nnnn1-c1ccccc1S(C)(=O)=O	–	–	60.2	–	–	63.1	–
O=S(=O)(c1cccc(F)c1)N1CCN(c2nc(-c3cccnc3)nc3ccccc23)CC1	·	–	–	–	–	·	·
Cc1cc(SCc2ccc([N+](=O)[O-])cc2)nc(=O)[nH]1	–	–	–	–	–	·	·
CCCCN1CCN=C1N(C)C	·	–	–	–	–	·	·
Cc1cccc(C(C)C)c1NC(=O)COC(=O)CCN1C(=O)C2CC=CCC2C1=O (stereo not given)	–	–	–	–	–	·	·
O=C(CN1c2ccccc2Sc2ccccc21)NNC(=O)Nc1ccc(Cl)cc1	–	·	54	·	–	–	54
Cc1ncc(CO)c2c1Oc1nc(-c3ccccc3)nc(SCC(=O)Nc3cccc(O)c3)c1C2	–	–	51.4	–	–	–	·
COc1cc(OC)cc(C(=O)NCCCNC(=O)c2ccccn2)c1	–	–	–	–	–	·	·
NC(N)=NC(N)=Nc1ccc2ccccc2c1	–	–	–	–	–	·	·
CCSc1nc2ccccc2n1CC(N)=O	–	–	–	–	–	·	·
Clc1ccc(-n2nnnc2Sc2ncnc3sccc23)cc1	–	–	90	–	–	74	43
Cc1onc(-c2ccccc2Cl)c1C(=O)O/N=C(\N)c1ccc([N+](=O)[O-])o1	–	–	60.4	–	–	–	70.5
COc1cccc2sc(Nc3nnc(-c4ccccc4Cl)o3)nc12	66.3	–	65.0	·	–	65.0	53.8
Cc1ccc2c(c1)c1ccc3c(c1n2C)C(=O)C=CC3=O	·	·	86	·	·	71	57
COc1ccc(CC(=O)NN2C(=O)c3ccccc3C2=O)cc1	–	–	–	–	–	·	·
Cc1cc(C(=O)NNc2ccc(C(C)C)cc2)n(C(C)(C)C)n1	–	–	–	–	–	·	·
Cc1cccc(C)c1OCC(O)CN1CCc2ccccc2C1 (stereo not given)	–	–	–	–	–	·	·
COc1ccc(C(=O)Nc2ccc(-c3nnn(CC(=O)NCc4ccco4)n3)cc2)cc1	–	–	68	–	–	–	·
COc1cccc(C(=O)Nc2ccc(C)cc2)c1	–	–	–	–	–	·	·
CS(=O)(=O)c1sc(C#N)c2c1C(=O)CC(c1ccccc1)C2 (stereo not given)	81	110	99	39	57	100	–
COc1ccccc1CNC(=O)COC(=O)c1cccc(S(=O)(=O)N2CCOCC2)c1	–	–	–	–	–	·	·
Cc1oc2c(c(=O)c1C)C(=O)CC(c1ccccc1)C2 (stereo not given)	–	–	–	·	–	·	·
O=C(Nc1cccnc1)c1ccc([N+](=O)[O-])s1	·	–	52.4	77.8	–	–	·
CS(=O)(=O)c1cccc(-c2nnc(NC(=O)CCS(=O)(=O)c3ccccc3)o2)c1	–	–	–	–	–	·	·
COc1cc(OC)cc(-c2c(-c3cccs3)c3cc(Br)ccc3n2C)c1	·	–	–	–	–	·	·
SMILES	aSyn UTR inh	CSC inhib	Mdm2-MdmX inh	Beta apoptosis	A1 inh	Mdm2 MdmX conf	FLuc counter
Cn1cc([N+](=O)[O-])c(C(=O)Nc2ccc(-c3nc4ccccc4[nH]3)cc2)n1	–	–	–	–	–	·	·
O=C(CCl)N=c1sccn1Cc1ccc(Cl)cc1Cl	–	–	100	–	–	100	54
O=C(CCl)N1c2ccccc2OCC1c1ccccc1 (stereo not given)	–	–	–	–	–	·	·
CCCN(C(=O)CCSc1ccc(F)cc1)c1c(N)n(Cc2ccccc2)c(=O)[nH]c1=O	–	–	–	–	–	·	·
Cc1nc2ccc(Br)cn2c1C(=O)N/N=C\c1ccc(C(C)C)cc1	–	?	57.4	·	–	47.6	63.9
COc1ccc(-c2cc3c(=O)n(CC(=O)NCc4ccccc4F)ncn3n2)cc1	–	–	69.7	–	–	–	·
COc1cc(C(=O)ON=C2C3CC4CC(C3)CC2C4)cc(OC)c1OC	–	–	95	–	–	–	·
